Most compounds without a hit are left out; they make up all but 8.7% or so of the library.
12-LOX inh – blocks human arachidonate 12S-lipoxygenase | purified 12hLO, xylenol orange hydroperoxide absorbance | AID 1671190 | P18054 | 1.1% of 580,000 active | Potency, µM (titrated, usually from 108 µM), usual class: inhibitors
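Hydroperoxide product was detected by ferrous iron/xylenol orange as the 573 to 405 nm absorbance ratio. Arachidonic acid at 40 uM (final) was turned over for 30 min at room temperature by 150 nM human 12hLO, pH 7.0 Hepes buffer, after 15 min compound preincubation.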
JMJD2A Tudor – inhibitors of human JMJD2A Tudor domain. O75164. AlphaScreen JMJD2A-Tudor / H3K4me3 peptide binding. Potency, µM (titrated, usually from 114 µM), most hits filed as inhibitors. 4.4% of 390,000 active. AID 504339; further: nearly all actives have a fitted effect of over 50% in size
Sfp inh – Sfp phosphopantetheinyl transferase inhibition; Q9F4F7; Biochemical Sfp PPTase activity, qHTS; Potency, µM, usual class: inhibitors; 3.5% of 310,000 active; AID 1490;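 further: the enzyme is Sfp with the accession as filed and its product quenches rhodamine fluorescence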
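Fluorescence-quenching assay with 15 nM Sfp, 5 uM rhodamine-CoA and 12.5 uM BHQ-2-labelled ybbR peptide in pH 7.6 Hepes/MgCl2 buffer. Enzyme was pre-incubated with compound for 15 min at room temperature. Rate was taken from the 30-min fluorescence change (525/598 nm).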
G9a inh – G9a (human) methyltransferase inhibition; 8.8% of 350,000 active; Potency, µM (titrated, usually from 102 µM), hits mostly inhibitors; G9a H3K9 monomethylation, AlphaScreen, 2 h; AID 504332; further: nearly all actives have a fitted effect of over 75% in size
Target sequence (Q96KQ7 913-1193 limits assumed): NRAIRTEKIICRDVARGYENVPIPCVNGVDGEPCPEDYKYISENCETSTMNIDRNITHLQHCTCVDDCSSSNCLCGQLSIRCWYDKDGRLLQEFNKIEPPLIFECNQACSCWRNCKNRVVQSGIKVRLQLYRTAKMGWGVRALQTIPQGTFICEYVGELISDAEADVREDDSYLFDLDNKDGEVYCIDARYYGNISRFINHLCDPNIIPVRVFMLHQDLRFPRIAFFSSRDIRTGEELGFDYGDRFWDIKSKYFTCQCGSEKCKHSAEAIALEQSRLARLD
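Methyltransferase reactions run at room temperature for 2 h (20 nM enzyme, 500 nM biotin-H3K9 peptide, 20 uM SAM) after a 15 min compound preincubation; product detected by AlphaScreen beads and anti-H3K9me1 antibody.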
HP1b binding inh – inhibitors of HP1-beta chromodomain binding to methylated histone tails; AID 540317; 0.56% of 390,000 active; Potency, µM (top dose mostly 114 µM), hits mostly inhibitors; AlphaScreen HP1-beta / biotin-H3K9me3 peptide binding; further: nearly all actives have a fitted effect of over 70% in size
Target sequence (P83916 whole entry, looked up): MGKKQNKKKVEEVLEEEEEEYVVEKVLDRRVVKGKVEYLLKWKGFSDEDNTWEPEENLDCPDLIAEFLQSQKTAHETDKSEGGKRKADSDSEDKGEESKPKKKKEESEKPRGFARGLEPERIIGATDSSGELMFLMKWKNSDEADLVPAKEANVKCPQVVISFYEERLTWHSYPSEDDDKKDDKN
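Compound inhibition of the preformed complex between 50 nM HP1-beta and 50 nM biotinylated H3K9me3 peptide was read by AlphaScreen. Buffer was PBS pH 7.4 with 0.01% Tween-20. Incubations ran 30 min at room temperature, with 10 ug/mL donor/acceptor beads.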
BAZ2B block – blocks human BAZ2B. Potency, µM (doses to about 114 µM), usual class: inhibitors. 4.4% of 360,000 active. AlphaScreen BAZ2B-H3K14Ac peptide displacement. Q9UIF8; further: nearly all actives have a fitted effect of over 60% in size
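In this displacement format the biotinylated H3(5-23) peptide acetylated at Lys14 serves as ligand at 50 nM, with BAZ2B at 50 nM in PBS pH 7.4 containing 0.01% Tween-20. Donor and acceptor beads are 10 ug/mL final.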
Of the large screens only hits and unclear results are named; the others gave an inactive call; ! = not active in a repeat. The call rests on the fitted dose curve; in most records, active means well fitted curve in the direction sought with a large enough effect; inconclusive means small, poorly fitted or top-dose-only effect, or another doubt; inactive means no such curve, though single readings can be large; an effect the other way counts as inactive or inconclusive.

Cc1cccc(/N=C/C2=C(O)CC(C)(C)CC2=O)n1	G9a inh inconclusive
COc1ccc(N2CCN(CC(=O)NC(C)c3ccccc3)CC2)cc1 (stereo unspecified)	none
COc1ccc(N2CCN(CCC(O)c3ccc4ccccc4c3)CC2)cc1 (stereo unspecified)	JMJD2A Tudor 50µM, G9a inh 40µM, HP1b binding inh inconclusive
NCCNS(=O)(=O)c1ccc(Cl)c2ccncc12	none (no result: 12-LOX inh, JMJD2A Tudor, G9a inh, HP1b binding inh, BAZ2B block)
COC(=O)c1ccc(NC(=S)Nc2ccccc2)cc1	none
COc1cc(C2NC(C(=O)O)Cc3c2[nH]c2ccccc32)cc(OC)c1OC (stereo unspecified)	JMJD2A Tudor 56.2µM, Sfp inh 70.8µM!, G9a inh inconclusive, BAZ2B block 79.4µM
Cc1cc(N(CCO)CCO)nc(-n2nc(C)cc2C)n1	JMJD2A Tudor inconclusive, G9a inh 39.8µM
COc1cc(NC(=O)c2cc(=O)c3ccccc3o2)cc(OC)c1	none (no result: JMJD2A Tudor, Sfp inh, G9a inh, HP1b binding inh, BAZ2B block)
O=S(=O)(NCCNC/C=C/c1ccc(Br)cc1)c1cccc2cnccc12	G9a inh 50µM! (no result: JMJD2A Tudor, HP1b binding inh, BAZ2B block)
Cc1nnc(NC(=O)C2c3ccccc3C(=O)N(CC(C)C)C23CCCCC3)s1 (stereo unspecified)	none (no result: JMJD2A Tudor, Sfp inh, G9a inh, HP1b binding inh, BAZ2B block)
Cc1c(NC(=O)c2ccc(COc3ccc4ccccc4c3)o2)c(=O)n(-c2ccccc2)n1C	G9a inh inconclusive, BAZ2B block 50µM
CC(CCc1ccccc1)NC(=O)CN1C(=O)C(c2ccccc2)=NC1(C)C (stereo unspecified)	none (no result: JMJD2A Tudor, Sfp inh, G9a inh, HP1b binding inh, BAZ2B block)
O=C(NNC(=O)C1CCCC1)c1ccc(Cl)cc1	none (no result: JMJD2A Tudor, Sfp inh, G9a inh, HP1b binding inh, BAZ2B block)
O=C(CCCN1C(=O)/C(=C\c2cccc(Br)c2)SC1=S)Nc1ccc(C(=O)O)cc1	none (no result: JMJD2A Tudor, Sfp inh, G9a inh, HP1b binding inh, BAZ2B block)
Cc1c(NC(=O)c2cc3ccccc3oc2=O)c(=O)n(-c2ccccc2)n1C	G9a inh 25µM
Cc1ccc(F)c(NC(=O)CCNC(=O)c2ccco2)c1	none (no result: JMJD2A Tudor, Sfp inh, G9a inh, HP1b binding inh, BAZ2B block)
O=C([C@@H]1C[C@H](F)CN1S(=O)(=O)c1cccc(Cl)c1)N1CCCCC1	none (no result: JMJD2A Tudor, Sfp inh, G9a inh, HP1b binding inh, BAZ2B block)
COc1cccc(Nc2nc3ccccc3nc2NS(=O)(=O)c2cc(C)ccc2C)c1	none (no result: JMJD2A Tudor, Sfp inh, G9a inh, HP1b binding inh, BAZ2B block)
CC(C)CC(OC(=O)c1cccs1)C(=O)NCc1ccco1 (stereo unspecified)	12-LOX inh inconclusive, Sfp inh inconclusive, G9a inh 12.6µM
S=C(NCCCCc1ccccc1)Nc1cccc(Cl)c1Cl	12-LOX inh 25µM (no result: JMJD2A Tudor, Sfp inh, G9a inh, HP1b binding inh, BAZ2B block)
CCc1cccc(OCC(=O)N(C)CC(=O)Nc2cccc(F)c2)c1	G9a inh 50µM (no result: Sfp inh)
COc1ccc(CNC(=O)CSCc2cnn(-c3ccccc3)c2-n2cccc2)cc1	12-LOX inh inconclusive, G9a inh 32µM
O=C(CSCc1cnn(-c2ccccc2)c1-n1cccc1)NCCN1CCOCC1	none
CN(Cc1ccco1)C(=O)c1cc(-c2ccncc2)nc2ccccc12	none (no result: JMJD2A Tudor, Sfp inh, G9a inh, HP1b binding inh, BAZ2B block)
CN(CC1(C)CCOCC1)C(=O)c1ccc(Cl)s1	none (no result: JMJD2A Tudor, Sfp inh, G9a inh, HP1b binding inh, BAZ2B block)
OC1CCCN(Cc2cccc3ccccc23)C1 (stereo unspecified)	none
CC(C)OC(=O)c1cc(-c2ccc(C=O)o2)ccc1Cl	12-LOX inh inconclusive, G9a inh inconclusive
COc1ccc(C2CC(=O)Nc3nc(N)sc32)cc1OCc1ccccc1Cl (stereo unspecified)	12-LOX inh 1.1µM (no result: JMJD2A Tudor, Sfp inh, G9a inh, HP1b binding inh, BAZ2B block)
O=S(=O)(c1ccc2nc(N3CCN(c4ccccc4)CC3)ccc2c1)N1CCCC1	12-LOX inh 3.5µM (no result: JMJD2A Tudor, Sfp inh, G9a inh, HP1b binding inh, BAZ2B block)
CC12CCC(c3c1nc1ccccc1[n+]3[O-])C2(C)C (stereo unspecified)	JMJD2A Tudor 45µM
O=C(Cc1ccc([N+](=O)[O-])cc1)N/N=C/c1cccs1	none
CSc1nc(-c2ccco2)cc(-c2ccccc2)c1C#N	12-LOX inh inconclusive, G9a inh 50.1µM
O=C(C1CC1)N1CCN(c2ccnc3cc(Cl)ccc23)CC1	none
